High-throughput results as filed in PubChem BioAssay.
Sampled rows, rich in hits. Any-hit rate of the full collection: about 19%.
HT1080 IDH1KD tx: HT-1080 IDH1 knockdown cell toxicity (counter line); HT-1080 IDH1 knockdown viability, ATP luminescence, 48 h; Potency, µM (top dose mostly 46.1 µM), most hits filed as cytotoxic; 2% of 360,000 active; AID 686971
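CellTiter-Glo luminescence after 48 h compound exposure at 37 degrees C of IDH1-knockdown HT-1080 cells in 5% FBS RPMI. %Activity scaled between DMSO wells and cell-free media wells, with curves fitted and assigned curve classes.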
DT40 TDP1 no CPT: qHTS for Inhibitors of human tyrosyl-DNA phosphodiesterase 1 (TDP1): qHTS in cells in absence of CPT; Potency, µM (highest dose often 46.2 µM), hits mostly inhibitors; DT40 Tdp1-/- hTDP1 cells, no CPT, ATP luminescence, 48 h; AID 686978, 2013; 15% of 420,000 active; further: nearly all actives have a fitted effect of over 55% in size
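Readout: luminescence from CellTiter-Glo after 30 min in the dark at RT. Cells: DT40 Tdp1-/- with stable hTDP1, 400/well. Exposure: compounds alone, ≥48 hr, 37 °C.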
TDP1 cell CPT: DT40-hTDP1 cell growth loss with CPT. chicken DT40 Tdp1-/-;hTDP1 cells + 20 nM CPT, ATP luminescence, 48 h. 12% of 420,000 active. Potency, µM (doses to about 46.2 µM), actives largely listed as inhibitors; further: nearly all actives have a fitted effect of over 55% in size
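Cell growth measured by CellTiter-Glo luminescence after a minimum 48 h, 37 C compound exposure with 20 nM CPT in Tdp1-knockout DT40 cells stably expressing hTDP1, seeded 400/well; qHTS titration format.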
IL1B secr inh: inhibitors of inflammasome signaling (IL-1 beta secretion) | 4.7% of 360,000 active | activity change, % at 57.5 µM | THP-1 LPS/ATP IL-1B secretion, AlphaLISA, 16 h; hits give low values; in the data active means activity change below about -50%; inconclusive means mostly about -30% to -49%
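Secreted IL-1B measured by AlphaLISA bead assay after 16 h compound exposure of THP-1 cells; compounds (final up to 57.5 uM) added 1 h before LPS (250 ng/mL) and ATP (1.25 mM) stimulation; lower signal means less secretion.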
HT1080-NT tox: kills 2HG-producing HT-1080-NT fibrosarcoma cells; HT-1080-NT fibrosarcoma viability, CellTiter-Glo ATP luminescence, 48 h; Potency, µM (titrated, usually from 46.1 µM), hits mostly cytotoxic; 1.6% of 360,000 active;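 further: NT is the 2HG producing partner of a matched IDH1 knockdown line; nearly all actives have a fitted effect of over 55% in size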
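Fibrosarcoma NT cells, 750 per well in 5% FBS RPMI, were exposed to compound for 48 hours. Viability: CellTiter-Glo luminescence.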
A number is an active result; 0 = inactive; ? = inconclusive; - = no result given; ! = a repeat was not active; [ ] = dose if it differs, or a comment. Unless noted, the call rests on the fitted dose curve; in most records, active means well fitted curve in the direction sought with a large enough effect; inconclusive means small, poorly fitted or top-dose-only effect, or another doubt; inactive means no such curve, though single readings can be large; an effect the other way counts as inactive or inconclusive.

SMILES	HT1080 IDH1KD tx	DT40 TDP1 no CPT	TDP1 cell CPT	IL1B secr inh	HT1080-NT tox
COc1ccc(-c2nnn(Cc3ccccc3)n2)cc1OC	0	0	0	0	0
O=C(Nc1ccccc1)c1cc(C2CCCCN2C(=O)CCCc2ccccc2)on1 (stereo not given)	0	?	?	0	0
Cc1cccc(C)c1OCc1nc2c3c(-c4ccccc4)c(-c4ccccc4)oc3ncn2n1	-	0	0	-	-
C/C(=N\NC(=O)c1nnn(-c2nonc2N)c1CN1CCc2ccccc21)c1ccccc1O	0	6.5µM	6.5µM	0	0
O=C(CNc1cccc2ccccc12)N/N=C/c1ccc[nH]1	?	0	0	0	0
CCN(CC)C(=O)Cn1cc(C(=O)C(=O)N2CCN(c3ccc([N+](=O)[O-])cc3)CC2)c2ccccc21	0	7.31µM	6.51µM	?	0
CCOC(=O)c1cc(-c2ccccc2)n(CCCC(=O)Nc2ccc(C)c(Cl)c2)c1C	-	23µM	?	-	-
O=C(CSC1CS(=O)(=O)c2cc([N+](=O)[O-])ccc21)NNC(=O)c1ccccc1 (stereo not given)	?	21µM	13µM	0	0
Cc1cc(C)c(OCC(=O)N(Cc2cccc(F)c2)Cc2ccco2)c(C)c1	-	18µM	15µM	-	-
CCCCN(C(=O)CSc1nc2ccccc2s1)c1c(N)n(CCCC)c(=O)[nH]c1=O	0	?	0	0	0
Cc1ccc(-c2n[nH]c(=S)n2C)cc1	0	16µM	26µM	0	0
O=C1NC(=Nc2ccccc2)S/C1=C\C=C\c1ccco1	?	9.2µM	8.2µM	0	?
CCOc1ccc(NS(=O)(=O)c2cccc(C(=O)N3CCN(C/C=C/c4ccccc4)CC3)c2)cc1	0	16µM	?	?	0
O=c1cc(-c2ccc(O)c(O)c2)oc2cc(O)c(C3OC(CO)C(O)C(O)C3O)c(O)c12 (stereo not given)	0	0	0	0	0
Cc1nc2sc(C(=O)NCc3ccc(Cl)cc3)c(NC(=O)c3ccccc3)c2c(C)c1C	-	?	13µM	-	-
S=c1[nH]cnc2sc(Nc3ccccc3)nc12	0	15µM	15µM	0	0
COc1ccccc1C(=O)NCCOc1ccc(C(C)(C)C)cc1	0	20.6µM	?	0	0
COC(=O)c1ccccc1C(=O)N1CCOc2ccc(CN3CCN(c4ccccn4)CC3)cc2C1	-	0	0[9.04 µM]	-	-
CN(C(=O)c1cccc(NC(=O)Cc2cccc(NC(=O)C3CCCN(C(=O)C4CCCC4)C3)c2)c1)C1CCC1 (stereo not given)	0	?	16.4µM	0	0
COc1ccc(S(=O)(=O)N(CC(=O)NCCc2ccccc2)c2ccc(Cl)cc2)cc1	-	0	0	-	-
COc1ccc(-c2nc(SCC(=O)NCc3ccccc3Cl)n[nH]2)cc1	-	7.3µM	5.8µM	-	-
CS(=O)(=O)N(CC(=O)N/N=C/c1ccco1)c1ccccc1Br	0	0	0	0	0
O=C(CSc1nnc(-c2ccc(O)cc2)n1Cc1ccco1)N1CCc2ccccc2C1	0	?	0	0	0
CCCN(CCC)S(=O)(=O)c1ccc(Cl)c([N+](=O)[O-])c1	23µM	15µM	?	-103	?
CC1(C)Cc2ccccc2C(COc2ccccc2)=N1	0	?	?	-73	0
SMILES	HT1080 IDH1KD tx	DT40 TDP1 no CPT	TDP1 cell CPT	IL1B secr inh	HT1080-NT tox
O=C(CN1C(=O)c2ccccc2S1(=O)=O)Nc1cc(S(=O)(=O)N2CCOCC2)ccc1N1CCOCC1	-	0	0	-	-
O=C(Nc1cccc(Cl)c1)Nc1nc(-c2ccccc2)cs1	0	?	?	0	0
CCCCCn1c(=O)[nH]c2cc(C(=O)N3CCN(c4cccc(Cl)c4)CC3)ccc2c1=O	-	?	10µM	-	-
CN1C(C(=O)c2ccccc2)=C(NC(=O)c2ccccc2Br)c2ccccc2S1(=O)=O	-	6.5µM	12µM	-	-
CNS(=O)(=O)c1cccc(C(=O)NCC(c2cccs2)N2CCOCC2)c1 (stereo not given)	0	0	0	0	0
NS(=O)(=O)c1ccc(NC(=O)/C=C/c2ccccc2[N+](=O)[O-])cc1	0	0	0	0	0
CC1CN(CCCSc2ccc(Cl)cc2)CC(C)O1 (stereo not given)	0	?	?	0	0
CC1C(=O)Nc2ccc(S(=O)(=O)N3CCN(c4cccc(Cl)c4)CC3)cc2NC1=O (stereo not given)	0	?	18µM	0	0
O=C(O)c1ccc(-n2nnnc2Oc2cccc3cccnc23)cc1	0	0	0	0	0
COCCNC(=O)C1=CC(c2ccc3c(c2)OCO3)=NS(=O)(=O)N1C	-	0	0	-	-
CCCCNC(=O)C1(C)CCN1C(=O)c1ccc(F)cc1Cl (stereo not given)	0	0	0	0	0
Cc1ccc(-c2ccc(C)c(N)c2C)c(C)c1N	0	0	0	0	0
COc1ccc(S(=O)(=O)N2CCOC2CNC(=O)C(=O)NCc2ccc3c(c2)OCO3)cc1 (stereo not given)	0	0	?	0	0
O=c1[nH]c(SCc2ccc(F)cc2Cl)nc2ccccc12	0	21µM	0	0	0
COc1ccccc1OCC(=O)NNC(=S)NC(=O)c1ccco1	0	18.4µM	?	0	0
COc1ccc(OC)c(S(=O)(=O)N2CCN(c3c(C)cccc3C)CC2)c1	0	0	0	0	0
COc1ccc(C2c3[nH]c4ccccc4c3CCN2C(=O)c2ccccc2C(C)=O)c(F)c1 (stereo not given)	0	?	?	?	0
CCC(=O)N1CCN(c2ccccc2NC(=O)Cc2ccccc2)CC1	0	0	?	0	0
CC(C)(C)[C@H]1CCC(=O)N([C@H](CN=[N+]=[N-])Cc2ccccc2)CC1	0	20µM	14µM	0	0
CCOc1ccc(CC2NCCc3cc(OCC)c(OCC)cc32)cc1OCC (stereo not given)	0	4.11µM	3.66µM	0	0
CC(C)c1ccc(-c2noc(C3CCCN(C(=O)c4ccc(F)cc4F)C3)n2)cc1 (stereo not given)	?	21µM	?	?	0[9.24 µM]
CCS(=O)(=O)c1ccc(O)c(NC(=O)Nc2ccc(C(C)(C)C)cc2)c1	?	?	0	-88	?
Cc1cccn2c(=O)c3cc(C#N)c(=NC(=O)c4ccccc4)n(Cc4ccco4)c3nc12	0	18µM	18µM	-76!	0
O=C(CNC(=O)c1ccccc1F)N/N=C/c1cc(Br)ccc1OCc1ccccc1	0	23µM	?	?	0
CC/C(=C\C(=O)c1cccnc1)Nc1ccc(C)c(C)c1	0	?	0	0	0
CCc1ccc(CN2CCCC(CCC(=O)N3CCN(c4ccccn4)CC3)C2)o1 (stereo not given)	0	16µM	?	0	0
CCN(c1ccccc1)S(=O)(=O)c1ccc(NC(=O)c2ccco2)cc1	0	?	?	0	0
CCOC(=O)c1ccc(CNCc2ccccc2)cc1	0	?	0	0	0
